In all, about 16,000 compounds went through this assay and about 4,000 (25%) were called active. Not shown: some 26% with an inconclusive outcome. Calls follow the shape of the dose curve; as a rule, active = well fitted curve in the direction sought with a large enough effect; inconclusive = small, poorly fitted or top-dose-only effect, or effect the other way; inactive = no such curve, though single readings can be large or run the other way. The list is a sample of the results.
What follows are compounds tested against Cytochrome P450 2C9 (Homo sapiens) (UniProt P11712) (assay: Cytochrome panel assay with activity outcomes). Conditions: recombinant CYP, pro-luciferin dealkylation, luminescence, p450-cyp2c9; series mostly up to 57.1 µM; activity, negative = inhibition: at the top concentration.
Cytochrome P450 2C9 (Homo sapiens), sequence (P11712 whole entry, looked up): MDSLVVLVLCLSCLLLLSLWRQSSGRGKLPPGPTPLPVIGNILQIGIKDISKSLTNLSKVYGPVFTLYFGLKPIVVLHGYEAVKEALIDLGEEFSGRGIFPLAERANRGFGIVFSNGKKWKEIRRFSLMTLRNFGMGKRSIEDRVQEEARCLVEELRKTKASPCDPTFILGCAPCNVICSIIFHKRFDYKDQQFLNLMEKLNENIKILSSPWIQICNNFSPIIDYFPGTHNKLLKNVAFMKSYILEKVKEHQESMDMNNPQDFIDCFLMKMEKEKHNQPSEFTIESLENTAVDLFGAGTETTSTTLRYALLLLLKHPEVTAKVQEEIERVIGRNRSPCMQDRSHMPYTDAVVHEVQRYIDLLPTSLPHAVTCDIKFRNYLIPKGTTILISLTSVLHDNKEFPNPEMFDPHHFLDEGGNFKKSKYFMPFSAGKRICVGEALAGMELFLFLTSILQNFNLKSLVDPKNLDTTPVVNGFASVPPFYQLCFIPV
% is scaled to controls: 0 for no effect and ±100 for the full control effect.

SMILES | AC50 | activity, negative = inhibition
Cc1cnc(CNc2cc(-c3ccc(C(=O)N(C)C)cc3)ncn2)cn1 | – | 23.4% [at 2.29 µM] (inactive)
Cc1noc(C)c1-c1nccc(N(C)C)n1 | – | -8.59% [at 2.29 µM] (inactive)
CC(=O)C1=C(O)C=C(c2ccco2)CC1c1ccco1 (configuration not stated) | 7.94 µM (active) | –
CC(=O)NC1(c2ccc(F)cc2)CCN(C(=O)Nc2ccc(F)cc2F)CC1 | – | -28.9% (inactive)
O=C(O)C1CCN(c2ncnc3ccc(-c4ccccc4C(F)(F)F)cc23)CC1 | – | 4.43% [at 2.29 µM] (inactive)
COc1ccc(OC(=O)c2ccncc2)cc1 | 4.47 µM (active) | –
CN(CCCNC(=O)c1ccc(/C=N/O)nc1)CCCN(C)Cc1ccccc1 | – | -0.536% (inactive)
CO[C@@H]1COC(=O)[C@@H](CCSC)NC(=O)C/C=C\[C@@H](C)COC(=O)[C@H](C)NC(=O)C/C=C\[C@H]1C | – | 10% [at 11.4 µM] (inactive)
COc1ccccc1CN1CCCC2(CCN(S(C)(=O)=O)CC2)C1 | – | 6.51% (inactive)
COc1cccc(-c2cc(NCc3cccs3)ncn2)c1 | – | -10.2% [at 2.29 µM] (inactive)
CCOC(=O)c1c(C)[nH]c(C)c1C(=O)COC(=O)c1ccc(S(=O)(=O)N(CC)CC)cc1 | 0.355 µM (active) | –
N=C(N)CCNC(=O)[C@@H]1CCC(N)=N1 | – | -0.797% [at 11.4 µM] (inactive)
CN(C)c1ccc(-c2nccc(NCCN3CCOCC3)n2)cc1 | – | 5.77% [at 2.29 µM] (inactive)
CN1CCN(c2ncnc3ccc(-c4ccccc4C#N)cc23)CC1 | – | 2.98% [at 2.29 µM] (inactive)
CCOC(=O)c1cnn(-c2nc(-c3ccc(F)cc3)cs2)c1C(F)(F)F | 12.6 µM (active) | –
Cc1ccc(-c2csc(N3CCC(NS(=O)(=O)c4ccc5c(c4)OCCO5)CC3)n2)cc1 | 3.55 µM (active) | –
CN1CCN(c2ccnc(-c3ccoc3)n2)CC1 | – | 4.59% [at 2.29 µM] (inactive)
CCOC(=O)CSc1ncc(OC)c(Sc2ccc(Cl)cc2)n1 | 0.891 µM (active) | –
CC(=O)NCCNc1ccnc(-c2ccccc2C(F)(F)F)n1 | – | 9.95% [at 2.29 µM] (inactive)

SMILES | AC50 | activity, negative = inhibition
CCCCOc1cc(C(=O)NCCN(CC)CC)c2ccccc2n1 | – | 10.5% [at 25.6 µM] (inactive)
CCCC(=O)Nc1ccc(C(=O)/C=C/c2ccc(SC)cc2)cc1 | 1.78 µM (active) | –
NC(N)=NNC(=O)C(=O)O | – | -4.6% [at 11.4 µM] (inactive)
Cc1cc(C)n(-c2nc(NC(C)C)nc(NC(C)C)n2)n1 | – | -25.2% (inactive)
NCCCCCCNS(=O)(=O)c1cccc2c(Cl)cccc12 | 3.16 µM (active) | –
Cc1ccc(S(=O)(=O)Nc2cc(=O)[nH]c3c2CCC3)cc1 | – | 8.32% [at 11.4 µM] (inactive)
CC(C)[C@H](N)c1nnc(SCc2ccc(Cl)cc2)o1 | 1.78 µM (active) | –
CC(=O)Nc1ccc(NC(=O)c2ccccc2CC[N+](=O)[O-])cc1 | – | -19.2% (inactive)
COc1ccccc1C(c1nnnn1C(C)(C)C)N1CCCc2ccccc21 (configuration not stated) | 3.98 µM (active) | –
CN(C)c1ccc(-c2cncnc2NCc2cccs2)cc1 | – | -23.6% [at 2.29 µM] (inactive)
O=c1[nH]cc(CS(=O)(=O)Cc2c[nH]c(=O)[nH]c2=O)c(=O)[nH]1 | – | -2.59% [at 11.4 µM] (inactive)
CC(C)[C@H](NC(=O)OC(C)(C)C)[C@@H](O)CC(=O)OC(C)(C)C | – | 20.6% [at 11.4 µM] (inactive)
O=C(NC(=S)N(CCCCO)C1CCCCC1)c1sc2ccccc2c1Cl | 7.94 µM (active) | –
CCCc1nnc(SCC(=O)N2CCCC(C)C2)n1CC1CCCO1 (configuration not stated) | – | 23.5% (inactive)
CCc1c2c(nc3ccc(OC)cc13)COC2 | – | -18.7% (inactive)
O=C(CCCNS(=O)(=O)c1cccc2nsnc12)NCCc1ccccc1 | 11.2 µM (active) | –
CC(C)NC(=O)N1CC2(CCN(C(=O)c3cc(C(F)(F)F)cc(C(F)(F)F)c3)CC2)C1 | – | -19.4% (inactive)
COc1ccccc1-c1nccc(NCc2ccccc2)n1 | – | 4.32% [at 2.29 µM] (inactive)
